In PubChem BioAssay (Tox21) one finds Potency and outcome data, which are given here for 16 compounds.

Records with an inconclusive call do not appear. Activity calls are given as the source filed them. Unless noted, calls follow the shape of the dose curve; as a rule, active = well fitted curve in the direction sought with a large enough effect in the repeat runs; inconclusive = weak or mixed curves; inactive = no such curve, though single readings can be large; an effect the other way counts as inactive or inconclusive.

A short description of assay [1]: qHTS assay for small molecules that induce genotoxicity in human embryonic kidney cells expressing luciferase-tagged ATAD5 (AID 651632). Also: nearly all actives have a fitted effect of over 15% in size. Put shortly:
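Increased luciferase signal from ATAD5-tagged reporter cells indicates DNA-damage-driven ATAD5 induction. HEK293T cells are treated for 16 hr at 37C before detection with Amplite.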

Assay [2] is described as follows: qHTS assay for small molecule agonists of the p53 signaling pathway - cell viability (AID 651633; calls by dose curve;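 also: p53RE-bla HCT reporter cells with a stable beta-lactamase p53 reporter; series mostly up to about 83 µM; nearly all actives have a fitted effect of over 30% in size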). Put shortly: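 p53RE-bla cells, seeded at 4,000 per well and rested 5 h at 37 C/5% CO2, received compounds in DMSO for 16 h at 37 C. CellTiter-Glo was then added, and luminescence was read after 30 min at room temperature to gauge cytotoxicity.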
The nature of assay [3]: qHTS assay for small molecules that induce genotoxicity in human embryonic kidney cells expressing luciferase-tagged ATAD5 - cell viability (AID 651634; calls by dose curve; also: nearly all actives have a fitted effect of over 25% in size). An outline of the steps: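 Cytotoxicity counterscreen in HEK293T cells bearing an ATAD5-luciferase reporter: live-cell protease activity measured by CellTiter-Fluor fluorescence after 15.5 hr compound exposure.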
Assay [4] can be described thus: qHTS assay for small molecule disruptors of the mitochondrial membrane potential - cell viability (AID 720634; calls by dose curve;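 also: human HepG2 liver cancer cells; series mostly up to about 83 µM; nearly all actives have a fitted effect of over 20% in size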). An outline of the steps: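 After overnight attachment at 37 C, HepG2 cells received compound or DMSO vehicle for 1 hr. Viability is then taken from ATP-driven luminescence following a 30 min room-temperature CellTiter-Glo step.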
Assay [5] is described as follows: qHTS assay to test for compound auto fluorescence at 590 nm (red) in HepG2 cells (AID 720674). An outline of the steps: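 Rose Bengal sodium served as the red fluorophore standard. HepG2 monolayers (overnight attachment, MEM with 10% FBS) were exposed to test compounds for 1 hr at 37 C and read at Ex 540/Em 590 nm.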
The nature of assay [6]: qHTS assay to test for compound auto fluorescence at 535 nm (green) in HepG2 cells (AID 720675).
A short description of assay [7]: qHTS assay to test for compound auto fluorescence at 460 nm (blue) in HEK293 cells (AID 720678). An outline of the steps:
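Cells were seeded and left to adhere for 4-5 hr at 37C. Compounds were then pin-transferred. After an overnight incubation at 37C under 5% CO2, intrinsic fluorescence at 405/460 nm was measured and referenced to triamterene.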

The nature of assay [8]: qHTS assay for small molecule disruptors of the mitochondrial membrane potential (AID 720635). Also: potency is read from the fitted curve at half-maximal effect. Put shortly:
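HepG2 cells (2,000/well) attached overnight at 37C, then took compound for 1 hr at 37C, 5% CO2. Mito-MPS dye was added for 30 min; fluorescence was read at 490/535 nm (monomers) and 540/590 nm (aggregates).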

Assay [9] in a line: qHTS assay to test for compound auto fluorescence at 590 nm (red) in HEK293 cells (AID 720679). An outline of the steps: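 Each well held 2,000 HEK293 cells in medium containing 10% dialyzed FBS. Following 4-5 hr attachment at 37C, 23 nL test compound or DMSO was added; plates sat overnight, and red fluorescence (540/590nm) was recorded.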

On to `N[C@H]1C(O)O[C@H](CO)[C@H](O)[C@@H]1O` (stereo partly specified), for which the Potency entry in assay [1], in assay [2], in assay [3], in [4] and in assay [7] was “inactive” throughout. The compound was classed as inactive in assay [5] and in [6].
As to `CCN1CCC[C@H]1CNC(=O)c1c(OC)ccc(Br)c1OC`, the Potency result in assay [1], in assay [2], in [3], in assay [4] and in assay [8] was “inactive” throughout. For the same compound, the compound was classed as inactive in assay [5], in assay [6] and in assay [9].
On to `CCOc1ccc(NC(=O)CC(C)=O)cc1`, for which the Potency result in [1], in assay [2], in assay [3], in [4] and in assay [8] was “inactive” throughout. Also, the outcome in assay [5] and in [9] was inactive.
As to `S=C(S)NCCNC(=S)S`, the Potency entry in assay [1], in assay [2], in [3], in assay [4] and in assay [7] was “inactive” each time. Moreover, the call in [5] and in assay [6] was inactive.
In the case of `Oc1ccc(Cc2ccccc2)cc1`, the Potency entry in assay [1], in [2], in assay [3], in assay [4] and in assay [7] was “inactive” throughout. Further, the Potency in [8] was 14.2 µM (active). The result in assay [5], in [6] and in assay [9] was inactive.
As for `C[Si](C)O[Si](C)(C)O[Si](C)(C)O[Si](C)C`, the Potency entry in assay [1], in [2], in assay [3], in assay [4] and in assay [7] was “inactive” throughout. Also, the outcome in [5], in assay [6] and in assay [9] was inactive.
With `Cc1ccc(C(C)c2ccc(C)c(C)c2)cc1C`, the Potency entry in assay [1], in assay [2], in [3], in assay [4], in [8] and in assay [7] was “inactive” in each case. For the same compound, the result in assay [5], in [6] and in [9] was inactive.
`Oc1ccc(Sc2ccc(O)cc2)cc1`: the Potency entry in assay [1], in assay [2], in assay [3] and in assay [4] was “inactive” throughout. Besides, in [8], the Potency was 18.1 µM (active). In addition, the outcome in assay [5], in assay [6] and in assay [9] was inactive.
Take `CCCCCCCC/C=C\CCCCCCCC(N)=O`: the Potency entry in [1], in assay [2], in [3], in assay [4] and in assay [7] was “inactive” each time. The Potency in assay [8] is 48.5 µM (active). In addition, in assay [5], the call was inactive.
On to `CN1CCC(=C2c3ccccc3CCc3sccc32)CC1`, for which the Potency entry in [1], in [2], in assay [3], in [4] and in assay [7] was “inactive” throughout. Moreover, the result in assay [5], in assay [6] and in [9] was inactive.
Turning to `O=C(CCN1CCN2CCCC2C1)N1c2ccccc2Sc2ccc(Cl)cc21` (stereo unspecified), the Potency result in [1], in [2], in [3], in assay [4] and in assay [7] was “inactive” each time. For the same compound, the result in assay [5], in [6] and in [9] was inactive.
For the compound `O=S1(=O)c2cccc3cccc(c23)N1CCCN1CCN(c2ccc(F)cc2)CC1`, the Potency result in [1], in assay [2], in [3], in assay [4] and in [7] was “inactive” throughout. Also, the result in [5], in assay [6] and in assay [9] was inactive.
In the case of `Cl/C(=C\n1cncn1)c1ccc(Cl)cc1Cl`, the Potency entry in [1], in [2], in [3] and in [4] was “inactive” in each case. The compound was called inactive in [5], in assay [6] and in [9].
Consider `O=C1CCCCCO1`, for which the Potency entry in assay [1], in assay [2] and in assay [3] was “inactive” each time. Further, the outcome in assay [5], in assay [6] and in [9] was inactive.
`CC(C)(C)c1cc(O)c(C(C)(C)C)cc1O`: the Potency entry in assay [1], in [3] and in assay [4] was “inactive” in each case. The Potency in [8] is 6.11 µM (active). In addition, the call in assay [5], in [6] and in [9] was inactive.
Consider `O=C(O)C(c1ccc(Cl)cc1)c1ccc(Cl)cc1`, for which the Potency entry in assay [1], in assay [2], in assay [3] and in assay [4] was “inactive” each time. In addition, the compound was classed as inactive in assay [5], in assay [6] and in [9].
